# PubChem BioAssay (NCATS)
# Records with an inconclusive call do not appear. Activity calls are given as the source filed them. Unless noted, calls follow the shape of the full dose curve.
# What was measured:
# [1] = target: Bile acid receptor (Homo sapiens) (UniProt Q96RI1); test: qHTS assay for small molecule agonists of farnesoid X receptor signaling (AID 588527); settings: HEK293T FXR-UAS-bla, beta-lactamase ratio, 16 h; activation: stronger effect = higher value;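 also: series mostly up to about 77 µM; 0% = vehicle basal and 100% = reference agonist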
# In short: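 FXR-UAS-bla HEK293T, 10% dialyzed FBS; cpds up to 92 uM titration, 16 h 37 C; CCF4 dye 2 h RT; fluorescence. Normalized to chenodeoxycholic acid 100 uM (100%) and DMSO (0%); Hill fit gives EC50, efficacy.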
# [2] = target: Glucocorticoid receptor (Homo sapiens) (UniProt P04150); test: qHTS assay for small molecule antagonists of glucocorticoid receptor signaling (AID 588533; active = well fitted inhibition curve with a large enough effect in the signal ratio, with a control signal flat, not every such curve was filed as active; the % refers to the signal ratio; also: % is scaled to controls: 0 for no effect and ±100 for the full control effect)
# In short: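 Antagonist-mode qHTS: compound titrations added to GRE-bla HeLa cells, then dexamethasone 2 nM final; 18 h, 37 C. CCF4 FRET fluorescence normalized to dexamethasone and DMSO; IC50 from Hill fit.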
# [3] = target: Peroxisome proliferator-activated receptor delta (Homo sapiens) (UniProt Q03181); test: qHTS assay for small molecule agonists of peroxisome proliferator-activated receptor delta signaling (AID 588534);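 also: 0% = DMSO basal wells and 100% = positive control agonist at 10 µM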
# In short: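 Agonist-mode qHTS; reporter cells, 5 hrs 37 C pre-incubation; compound titration, 18 hrs 37 C; CCF4 dye, 2 hrs RT; fluorescence read. EC50/efficacy via Hill fit.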
# [4] = qHTS assay for small molecule antagonists of peroxisome proliferator-activated receptor delta signaling (AID 588535); settings: HEK293T PPARd-UAS-bla, beta-lactamase FRET ratio, 18 h; 460 nm channel;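 also: cells co-treated with a PPAR-delta agonist as stimulator during compound exposure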
# In short: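 Fluorescence from CCF4-loaded GeneBLAzer PPAR-delta-UAS-bla HEK293T cells (2 hrs RT loading) quantified reporter inhibition after an 18 hr, 37 C compound exposure across a titration.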
# [5] = target: Vitamin D3 receptor (Homo sapiens) (UniProt P11473); test: qHTS assay for small molecule antagonists of vitamin D receptor signaling (AID 588541);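 also: receptor activated by calcitriol during compound treatment; series mostly up to about 77 µM; % is scaled to controls: 0 for no effect and ±100 for the full control effect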
# In short: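 VDR-UAS-bla HEK293T cells in 2% charcoal-stripped FBS were stimulated with 1-alpha,25-dihydroxyvitamin D3 (3 nM final) plus compound for 16 h at 37 C. The beta-lactamase CCF4 readout was normalized to 50 nM agonist and DMSO, and Hill fits gave IC50.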
# [6] = target: Vitamin D3 receptor (Homo sapiens) (UniProt P11473); test: qHTS assay for small molecule agonists of vitamin D receptor signaling (AID 588543);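 also: 0% = DMSO basal and 100% = reference agonist control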
# In short: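 β-lactamase reporter, VDR-UAS-bla HEK293T, agonist mode. Cells plated 5 h at 37 °C, compound titration 16 h at 37 °C, CCF4 dye 2 h RT, ratio 460/530 nm. Hill fit → EC50, efficacy vs 50 nM 1α,25-(OH)2D3.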
# [7] = qHTS assay for small molecule agonists of retinoid X receptor alpha signaling (AID 588544); settings: HEK293T RXRa-UAS-bla, beta-lactamase reporter, 18 h; 530 nm emission; also: potency is read from the fitted curve at half-maximal effect;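 as to activation: 0% = DMSO basal wells and 100% = reference agonist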
# [8] = target: Retinoic acid receptor RXR-alpha (Homo sapiens) (UniProt P19793); test: as above
# [9] = target: Thyroid hormone receptor beta (Homo sapiens) (UniProt P10828); test: qHTS assay for small molecule agonists of thyroid hormone receptor beta signaling (AID 588545)
# In short: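 HEK 293 TR-UAS-bla; agonist mode; 18 hrs, 37 C; CCF4, ex 405/em 460 and 530 nm; norm. T3 10 nM = 100%, DMSO = 0%; Hill fit → EC50, efficacy.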
# [10] = qHTS assay for small molecule antagonists of retinoid X receptor alpha signaling (AID 588546; active = well fitted inhibition curve with a large enough effect in the signal ratio, with a control signal flat, not every such curve was filed as active; the % refers to the signal ratio;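 also: cells stimulated with 9-cis-retinoic acid as agonist; % is scaled to controls: 0 for no effect and ±100 for the full control effect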); settings: HEK293T RXRa-UAS-bla, beta-lactamase ratio, antagonist mode; measured here: W530 green channel, cytotoxicity proxy
# In short: (§1)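 Beta-lactamase reporter inhibition, read as CCF4 fluorescence ratio (ex 405, em 460/530 nm) after 2 h at RT. HEK293T UAS-bla cells, 2500/well, were stimulated with 9-cis-RA at 500 or 100 nM final alongside test compound for 18 h at 37 C.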
# [11] = target: Retinoic acid receptor RXR-alpha (Homo sapiens) (UniProt P19793); test: as above; settings: HEK293T RXRa-UAS-bla, beta-lactamase ratio, antagonist mode
# In short: as §1
# [12] = qHTS assay for small molecule activators of the p53 signaling pathway (AID 651743; active = well fitted activation curve with a large enough effect in the signal ratio, not every such curve was filed as active; the % refers to the signal ratio; also: series mostly up to about 92 µM; % of control where 0% means no effect); settings: HCT-116 p53RE-bla, beta-lactamase FRET ratio, 16 h; activation: stronger effect = higher value
# In short: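 Following 16 hours of compound exposure at 37 C, HCT-116 cells bearing the p53RE-bla reporter were loaded with LiveBLAzer B/G FRET substrate for 2 hours at room temperature and fluorescence intensity was recorded.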
# [13] = target: Peroxisome proliferator-activated receptor alpha (Homo sapiens) (UniProt Q07869); test: qHTS assay for small molecule agonists of the peroxisome proliferator-activated receptor alpha (PPARalpha) signaling pathway (AID 651778; active = well fitted curve in the direction sought with a large enough effect; an effect the other way counts as inactive or inconclusive; also: % of control where 0% means no effect); settings: PathHunter PPARalpha complementation, chemiluminescence, 6 h; max response: stronger effect = higher value
# In short: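 Enzyme-fragment complementation assay in which ligand-bound PPARalpha translocates and forms an active enzyme that generates chemiluminescence. Cells were plated overnight, exposed to compound for 6 hr at 37 C, and then given detection reagent for 60 min at room temperature.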
# [14] = qHTS assay for small molecule agonists of the antioxidant response element (ARE) signaling pathway measured by Nrf2-dependant transcriptional activity (AID 720636; active = well fitted curve in the direction sought with a large enough effect in the repeat runs; an effect the other way counts as inactive or inconclusive; also: potency is read from the fitted curve at half-maximal effect; as to activation: % of control where 0% means no effect)
# In short: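 Nrf2-dependent transcription read as ONE-Glo luciferase signal from ARE-luc HepG2 reporter cells after 16 hr compound treatment at 37 C, 5% CO2, in assay medium with 1% dialyzed FBS.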
# [15] = qHTS assay for small molecule agonists of the antioxidant response element (ARE) signaling pathway measured by Nrf2-dependant transcriptional activity - cell viability counter screen (AID 720653; active = well fitted curve in the direction sought with a large enough effect in the repeat runs; an effect the other way counts as inactive or inconclusive; also: % is scaled to controls: 0 for no effect and ±100 for the full control effect); settings: ARE-bla HepG2 viability, CellTiter-Glo ATP luminescence, 16 h; max response: stronger effect = lower value
# In short: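 ARE-bla HepG2 cells treated with compounds for 16 h at 37C; this counter screen measures viability as intracellular ATP by CellTiter-Glo luminescence after 30 min at room temperature.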
# [16] = qHTS assay for cell viability of HEK293 cells (AID 743288; active = well fitted curve in the direction sought with a large enough effect; an effect the other way counts as inactive or inconclusive; also: % is scaled to controls: 0 for no effect and ±100 for the full control effect; nearly all actives have a fitted effect of over 50% in size); settings: ATP luminescence (CellTiter-Glo), 18 h; max response: stronger effect = lower value
# In short: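 ATP luminescence (CellTiter-Glo) reports metabolically competent cell number after parental HEK293 cells, 2,000/well, were treated with DMSO-dissolved compounds for 18 h at 37 C; reagent incubation 30 min, room temperature.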
# [17] = qHTS assay for cell viability of the p53RE-bla HCT-116 cell line (AID 743292; active = well fitted curve in the direction sought with a large enough effect; an effect the other way counts as inactive or inconclusive; also: % is scaled to controls: 0 for no effect and ±100 for the full control effect; nearly all actives have a fitted effect of over 55% in size)
# In short: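 ATP-based luminescent viability (CellTiter-Glo, 30 min RT) after 16 h compound treatment at 37 C of p53RE-bla HCT-116 cells, seeded at 4,000 cells/well and rested 5 h before dosing.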
# [18] = target: Nuclear receptor subfamily 1 group I member 2 (Rattus norvegicus) (UniProt Q9R1A7); test: qHTS assay for small molecule activators of the rat pregnane X receptor (rPXR) signaling pathway (AID 651751; call rule not given here; also: 0% is about no effect); settings: rPXR reporter cells, luciferase (One-Glo), 24 h
# [19] = target: Thyroid hormone receptor beta (Homo sapiens) (UniProt P10828); test: qHTS assay for small molecule antagonists of thyroid hormone receptor beta signaling (AID 588547; active = well fitted inhibition curve with a large enough effect in the signal ratio, with a control signal flat, not every such curve was filed as active; the % refers to the signal ratio); settings: TR-UAS-bla HEK293, beta-lactamase ratio, antagonist mode, 18 h
# In short: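 TR-UAS-bla GripTite HEK293 cells in 2% charcoal/dextran FBS medium; compounds 0.59 nM to 92 uM with T3 at 0.4nM final, 18 h at 37 C. Beta-lactamase read by CCF4 fluorescence (460/530 nm); Hill fits gave IC50 and efficacy.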
# [20] = qHTS assay for environmental chemicals that activate the Aryl hydrocarbon Receptor (AhR) signaling pathway (AID 651777; active = well fitted curve in the direction sought with a large enough effect; an effect the other way counts as inactive or inconclusive; also: % of control where 0% means no effect; nearly all actives have a fitted effect of over 15% in size); settings: 1A2-DRE human hepatoma cells, luciferase, 24 h; activation: stronger effect = higher value
# In short: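 Luminescence (One-Glo, 30 min, room temperature) reports AhR-driven luciferase in stably transfected human hepatoma cells bearing DRE and CYP1A2 promoter. Cells (1,200/well) were treated with compound for 24 hr at 37 C in qHTS format.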
# Chain of Glucocorticoid receptor (Homo sapiens) (P04150 whole entry, looked up): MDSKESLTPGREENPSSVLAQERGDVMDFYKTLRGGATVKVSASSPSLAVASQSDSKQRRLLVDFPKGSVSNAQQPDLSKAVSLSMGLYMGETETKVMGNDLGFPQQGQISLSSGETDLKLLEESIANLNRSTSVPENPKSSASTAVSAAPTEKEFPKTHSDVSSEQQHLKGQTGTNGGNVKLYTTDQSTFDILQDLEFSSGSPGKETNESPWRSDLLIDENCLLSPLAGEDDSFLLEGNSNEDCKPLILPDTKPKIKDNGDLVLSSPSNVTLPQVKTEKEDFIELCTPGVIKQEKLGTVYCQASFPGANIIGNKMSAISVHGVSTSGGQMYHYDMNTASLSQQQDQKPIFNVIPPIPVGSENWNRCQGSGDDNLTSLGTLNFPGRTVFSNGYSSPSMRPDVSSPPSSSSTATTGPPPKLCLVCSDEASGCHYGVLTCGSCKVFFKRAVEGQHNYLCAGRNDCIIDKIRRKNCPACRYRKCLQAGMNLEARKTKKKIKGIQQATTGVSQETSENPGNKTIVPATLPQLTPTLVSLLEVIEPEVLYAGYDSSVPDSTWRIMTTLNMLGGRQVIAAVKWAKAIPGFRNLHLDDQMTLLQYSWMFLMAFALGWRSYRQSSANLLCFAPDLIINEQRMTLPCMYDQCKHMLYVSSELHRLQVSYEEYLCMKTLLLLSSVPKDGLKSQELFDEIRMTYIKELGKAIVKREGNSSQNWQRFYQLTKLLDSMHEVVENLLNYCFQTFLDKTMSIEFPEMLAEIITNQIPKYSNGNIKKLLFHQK
# Chain of Retinoic acid receptor RXR-alpha (Homo sapiens) (P19793 whole entry, looked up): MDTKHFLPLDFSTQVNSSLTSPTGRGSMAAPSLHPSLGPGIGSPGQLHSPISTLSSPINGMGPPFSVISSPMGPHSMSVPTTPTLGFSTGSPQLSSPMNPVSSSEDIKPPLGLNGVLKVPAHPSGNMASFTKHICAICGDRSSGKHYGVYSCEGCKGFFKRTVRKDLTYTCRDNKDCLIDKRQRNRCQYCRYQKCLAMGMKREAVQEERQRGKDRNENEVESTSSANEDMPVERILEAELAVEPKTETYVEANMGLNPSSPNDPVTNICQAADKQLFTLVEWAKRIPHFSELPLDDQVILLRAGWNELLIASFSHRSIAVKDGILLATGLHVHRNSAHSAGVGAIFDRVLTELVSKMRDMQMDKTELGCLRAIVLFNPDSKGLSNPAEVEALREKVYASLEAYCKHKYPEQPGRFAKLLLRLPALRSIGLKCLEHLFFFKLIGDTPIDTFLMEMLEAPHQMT
# Chain of Thyroid hormone receptor beta (Homo sapiens) (P10828 whole entry, looked up): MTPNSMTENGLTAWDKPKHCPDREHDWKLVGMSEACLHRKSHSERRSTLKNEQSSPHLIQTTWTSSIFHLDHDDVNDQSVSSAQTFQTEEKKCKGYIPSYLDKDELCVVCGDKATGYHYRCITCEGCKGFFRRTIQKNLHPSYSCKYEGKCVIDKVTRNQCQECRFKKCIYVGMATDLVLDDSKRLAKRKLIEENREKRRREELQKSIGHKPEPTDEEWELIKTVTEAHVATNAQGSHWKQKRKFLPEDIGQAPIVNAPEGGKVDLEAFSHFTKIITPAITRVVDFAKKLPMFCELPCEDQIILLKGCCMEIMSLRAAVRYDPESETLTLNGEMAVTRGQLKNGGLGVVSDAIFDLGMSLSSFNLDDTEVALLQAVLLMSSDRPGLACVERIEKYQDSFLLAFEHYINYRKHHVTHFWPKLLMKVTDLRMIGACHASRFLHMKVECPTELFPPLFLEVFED
# Chain of Peroxisome proliferator-activated receptor alpha (Homo sapiens) (Q07869 whole entry, looked up, the tested form may be a part): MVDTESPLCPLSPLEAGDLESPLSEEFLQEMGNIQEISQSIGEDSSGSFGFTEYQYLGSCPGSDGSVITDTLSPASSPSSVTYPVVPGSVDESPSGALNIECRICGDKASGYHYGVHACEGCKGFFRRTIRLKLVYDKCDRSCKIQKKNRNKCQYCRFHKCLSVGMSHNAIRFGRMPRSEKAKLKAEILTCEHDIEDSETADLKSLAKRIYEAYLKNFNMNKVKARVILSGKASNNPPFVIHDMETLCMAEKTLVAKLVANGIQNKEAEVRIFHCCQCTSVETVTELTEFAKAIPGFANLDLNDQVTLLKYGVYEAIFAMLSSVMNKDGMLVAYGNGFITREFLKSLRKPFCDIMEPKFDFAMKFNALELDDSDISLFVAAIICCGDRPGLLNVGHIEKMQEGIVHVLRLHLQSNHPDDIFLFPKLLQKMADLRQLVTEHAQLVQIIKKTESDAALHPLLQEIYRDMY
# Chain of Peroxisome proliferator-activated receptor delta (Homo sapiens) (Q03181 whole entry, looked up): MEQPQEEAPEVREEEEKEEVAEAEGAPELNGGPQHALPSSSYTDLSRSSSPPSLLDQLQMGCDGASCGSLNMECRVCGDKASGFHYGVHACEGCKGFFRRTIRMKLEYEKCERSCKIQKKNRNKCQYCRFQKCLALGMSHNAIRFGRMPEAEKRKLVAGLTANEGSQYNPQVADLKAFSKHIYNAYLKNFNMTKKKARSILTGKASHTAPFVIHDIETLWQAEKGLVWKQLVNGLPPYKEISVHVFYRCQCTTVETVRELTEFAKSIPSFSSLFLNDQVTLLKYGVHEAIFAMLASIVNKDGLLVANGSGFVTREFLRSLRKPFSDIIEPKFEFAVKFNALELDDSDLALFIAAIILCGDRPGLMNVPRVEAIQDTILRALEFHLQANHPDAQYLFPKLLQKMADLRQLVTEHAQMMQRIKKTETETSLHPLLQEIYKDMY
# Chain of Bile acid receptor (Homo sapiens) (Q96RI1 whole entry, looked up): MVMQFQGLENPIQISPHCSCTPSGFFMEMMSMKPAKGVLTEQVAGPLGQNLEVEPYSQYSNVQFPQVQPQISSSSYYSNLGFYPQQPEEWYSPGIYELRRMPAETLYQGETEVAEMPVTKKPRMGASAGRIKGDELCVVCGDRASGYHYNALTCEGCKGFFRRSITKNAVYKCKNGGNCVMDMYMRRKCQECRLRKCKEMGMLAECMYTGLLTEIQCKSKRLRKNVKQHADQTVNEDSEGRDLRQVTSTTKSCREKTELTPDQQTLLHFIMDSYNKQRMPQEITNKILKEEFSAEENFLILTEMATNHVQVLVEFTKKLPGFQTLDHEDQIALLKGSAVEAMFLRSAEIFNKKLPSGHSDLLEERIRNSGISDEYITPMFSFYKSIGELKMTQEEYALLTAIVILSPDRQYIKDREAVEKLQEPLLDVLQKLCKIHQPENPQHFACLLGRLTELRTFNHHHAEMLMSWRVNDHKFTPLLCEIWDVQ
# Chain of Vitamin D3 receptor (Homo sapiens) (P11473 whole entry, looked up): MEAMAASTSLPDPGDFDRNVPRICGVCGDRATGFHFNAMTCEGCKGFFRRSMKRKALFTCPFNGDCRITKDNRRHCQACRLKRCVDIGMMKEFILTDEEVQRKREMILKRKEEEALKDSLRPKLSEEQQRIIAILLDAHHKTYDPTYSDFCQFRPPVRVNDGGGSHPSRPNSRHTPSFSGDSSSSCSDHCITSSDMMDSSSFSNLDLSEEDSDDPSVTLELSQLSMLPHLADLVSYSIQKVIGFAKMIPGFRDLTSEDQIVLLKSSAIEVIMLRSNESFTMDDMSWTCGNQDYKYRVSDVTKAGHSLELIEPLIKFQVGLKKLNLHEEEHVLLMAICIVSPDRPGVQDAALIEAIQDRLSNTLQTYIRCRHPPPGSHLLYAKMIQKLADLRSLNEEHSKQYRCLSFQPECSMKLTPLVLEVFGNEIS
# Chain of Nuclear receptor subfamily 1 group I member 2 (Rattus norvegicus) (Q9R1A7 whole entry, looked up): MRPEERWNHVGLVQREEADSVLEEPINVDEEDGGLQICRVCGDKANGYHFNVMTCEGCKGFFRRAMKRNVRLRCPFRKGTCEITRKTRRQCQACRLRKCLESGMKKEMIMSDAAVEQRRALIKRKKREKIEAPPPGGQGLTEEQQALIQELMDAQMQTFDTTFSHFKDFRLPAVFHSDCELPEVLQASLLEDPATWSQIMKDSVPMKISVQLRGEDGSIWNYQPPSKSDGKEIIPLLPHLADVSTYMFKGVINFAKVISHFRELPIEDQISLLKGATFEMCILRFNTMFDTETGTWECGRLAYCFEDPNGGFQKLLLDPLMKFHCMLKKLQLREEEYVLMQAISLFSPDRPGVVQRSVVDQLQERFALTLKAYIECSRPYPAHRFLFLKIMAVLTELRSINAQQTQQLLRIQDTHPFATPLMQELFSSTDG
Structure (SMILES),activation [1],Potency [2],outcome [3],max response [4] [%],Potency [5],outcome [6],max response [7] [%],Potency [8],Potency [9],max response [10] [%],max response [11],activation [12],max response [13],Potency [14],max response [15],max response [16],Potency [17],max response [18],activity change % (negative = inhibition) [19],activation [20]
CSc1nnc(C(C)(C)C)c(=O)n1N,-6.5% (inactive),inactive,inactive,-34.1,inactive,inactive,-15.9,39.8 µM (active),inactive,-12,6.64% (inactive),-4.16% (inactive),-2.71% (inactive),inactive,6.99% (inactive),-4.13% (inactive),inactive,0.612% (inactive),,
CC1(C)[C@H](C(=O)O[C@H](C#N)c2cccc(Oc3ccccc3)c2)[C@@H]1/C=C(\Cl)C(F)(F)F,-0.137% (inactive),inactive,inactive,-6.46,inactive,inactive,9.43,inactive,inactive,-6.94,-28.2% (inactive),1.92% (inactive),-0.66% (inactive),inactive,-24% (inactive),-15% (inactive),inactive,,3.81% (inactive),0.227% (inactive)
CCCOCC(=Nc1ccc(Cl)cc1C(F)(F)F)n1ccnc1,-0.0346% (inactive),inactive,,18.7,inactive,inactive,-2.58,inactive,inactive,,,-5.04% (inactive),9.44% (inactive),61.1 µM (active),-4.06% (inactive),-21.5% (inactive),inactive,,,14% (inactive)
Brc1ccc(Br)cc1,-2.5% (inactive),inactive,inactive,-47.9,inactive,inactive,0.756,inactive,inactive,-5.87,9.56% (inactive),-8.84% (inactive),-1.4% (inactive),inactive,-4.46% (inactive),-8.04% (inactive),inactive,-2.46% (inactive),,-0.254% (inactive)
CCC(C)c1ccc(O)cc1 (stereo not given),-4.25% (inactive),,,,,,-6.05,inactive,inactive,-3.19,-17.8% (inactive),,-0.201% (inactive),inactive,-2.59% (inactive),-7.5% (inactive),inactive,-4.44% (inactive),6.18% (inactive),
CCN(CC)C(=O)SCc1ccc(Cl)cc1,5.41% (inactive),inactive,,,inactive,,0.303,inactive,inactive,-13.2,-31.3% (inactive),1.13% (inactive),-1.35% (inactive),,-5.19% (inactive),-14.7% (inactive),inactive,1.53% (inactive),12% (inactive),2.07% (inactive)
